Screens from PubChem BioAssay.
M1 antag: human M1 muscarinic receptor antagonists, primary screen, CHO-K1 cells, Fluo-8 calcium fluorescence, 1536-well. CHO-K1 hM1, ACh EC80 antagonist. inhibition, % at 3 µM. actives 1.3% (n = 360,000). AID 588852, 2011;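 active = percent inhibition above its own plate's cutoff, namely the mean of that plate's compound wells plus 3 SD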;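 also: peak over basal fluorescence ratio during 140 s after agonist addition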
Target sequence (P11229 whole entry, looked up): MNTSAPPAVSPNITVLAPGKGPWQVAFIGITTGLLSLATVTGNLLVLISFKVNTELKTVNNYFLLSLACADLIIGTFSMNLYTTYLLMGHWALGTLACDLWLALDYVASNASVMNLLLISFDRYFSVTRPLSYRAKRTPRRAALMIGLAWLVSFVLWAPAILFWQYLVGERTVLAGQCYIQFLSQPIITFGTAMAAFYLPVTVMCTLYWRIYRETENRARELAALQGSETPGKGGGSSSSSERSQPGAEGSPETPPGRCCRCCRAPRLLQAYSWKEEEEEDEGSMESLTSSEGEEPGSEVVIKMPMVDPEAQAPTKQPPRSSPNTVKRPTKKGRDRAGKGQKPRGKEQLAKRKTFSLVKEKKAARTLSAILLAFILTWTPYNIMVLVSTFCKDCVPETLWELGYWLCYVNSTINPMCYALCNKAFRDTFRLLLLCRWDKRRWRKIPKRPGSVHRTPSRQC
CHO-K1 Ca antag: nonselective inhibitor or artifact in parental CHO-K1 cells | inhibition, % at 3 µM | ATP-induced calcium, Fluo-8 fluorescence | actives 0.6% (n = 360,000);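 active = inhibition above a per-plate cutoff, the plate's mean sample inhibition plus 3 SD, cut at about 24% in these data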
M1 ag parental: counter-screen for M1 agonists: effect in parental CHO-K1 cells; Fluo-8 calcium fluorescence; scaled to maximal ATP response, vehicle zero; activation, % at 3 µM; actives 0.48% (n = 360,000); AID 602248, 2012; in the data active = activation above about 15%;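 also: untransfected CHO-K1 host cells lacking M1 receptor as counterscreen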
M1 ag: human M1 muscarinic receptor agonists, primary screen, Fluo-8 calcium fluorescence, CHO-K1 cells, HTS; CHO-K1 hM1, agonist mode; 0% DMSO, 100% acetylcholine EC100; activation, % at 3 µM; Muscarinic acetylcholine receptor M1 (Homo sapiens), P11229; actives 0.33% (n = 360,000); AID 588814, 2011;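 active = activation above the run's mean compound activation plus 3 SD, cut at about 16% in these data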;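 also: peak over basal fluorescence ratio within a 140 s kinetic read after compound addition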
M1 PAM: human M1 muscarinic receptor positive allosteric modulators, primary screen, CHO-K1 cells, Fluo-8 calcium fluorescence, 1536-well; activation, % at 3 µM; Muscarinic acetylcholine receptor M1 (Homo sapiens), P11229; CHO-K1 hM1, ACh EC20; 0% = ACh EC20, 100% = maximal ACh; actives 0.088% (n = 360,000); in the data active = activation above about 19%, passing the limit was not always enough
M1 PAM parental: nonselective calcium activators in parental CHO-K1 cells, primary screen, counter-screen for M1 PAM project, cell-based, Fluo-8 calcium fluorescence, full deck, 1536-well | ATP EC20; 0% at ATP EC20, 100% at ATP max | actives 0.02% (n = 360,000) | activation, % at 3 µM;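 active = activation above the run cutoff, the mean activation of all test compounds plus 3 SD, cut at about 40% in these data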;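 also: peak over basal fluorescence ratio in a 140 s read after ATP addition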
Hits are given with their value; . = inactive. Most compounds without a hit are left out; they make up all but 2.3% or so of the library.

SMILES | M1 antag | CHO-K1 Ca antag | M1 ag parental | M1 ag | M1 PAM | M1 PAM parental
COc1cc(OC)c(NC(=O)CCNC(=O)Cn2cnc3ccccc3c2=O)cc1Cl | . | . | . | . | 26 | .
CS(=O)(=O)N1CCN(c2ccccc2NC(=O)Nc2cccc(Cl)c2)CC1 | . | . | . | . | . | .
C[C@@H]1CCCCCCCCC(=O)OCCN[C@H](C)CCCCCCCCC(=O)OCCN[C@H](C)CCCCCCCCC(=O)OCCN1 | 47.0 | . | . | . | . | .
O=C(Nc1cccc([N+](=O)[O-])c1)NC1CCCCCCC1 | . | . | 16 | . | . | .
Cn1nnnc1SCC(=O)NCCc1ccc(Cl)cc1 | . | . | . | . | . | .
c1cc2c(c(CC3CO3)c1CC1CO1)OCCOCCOCCOCCO2 (centres undefined) | . | . | . | . | . | .
CC(C)(C)Nc1c(C2CCNCC2)nc2c(OCc3ccccc3)cccn12 | . | . | . | . | . | .
CCCCOc1ccc(S(=O)(=O)N2CCN(c3ccc(N4CCN(CC)CC4)nn3)CC2)cc1 | . | . | . | . | . | .
COc1ccccc1C(=O)NC(=O)CSc1nnc(C)s1 | . | 55 | . | . | . | .
O=C(C[C@H]1C/C=C\CC[C@@H](Cc2ccc(F)cc2)C(=O)OC[C@H]2CCCN2C1=O)N[C@@H](CO)Cc1ccccc1 | . | . | . | . | . | .
Cc1[nH]c2ccccc2c1C(=O)C(=O)N1CCN(c2cccc(Cl)c2)CC1 | . | . | . | . | . | .
COc1cccc(C(=O)N(CN2CCCC2=O)c2ccccc2OC)c1 | . | 28 | . | . | . | .
CC(C)Oc1ccc(CNC(=O)CC(c2ccccc2)c2cc(Cl)ccc2O)cc1 (centres undefined) | . | . | . | . | . | .
CCOC(=O)C1CCCN(C(=S)NC2CCCC2)C1 (centres undefined) | . | . | . | 51 | . | .
COc1cc(C(=O)Nc2cc(S(C)(=O)=O)ccc2Cl)ccc1OCC(=O)N1CCOCC1 | . | . | . | . | . | .
CC(O)(c1ccc(Cl)cc1)C(c1ccccc1)c1ccccn1 (centres undefined) | . | . | . | . | . | .
Cc1cccc(C(=O)OCC(=O)c2ccc3c(c2)NC(=O)CO3)c1 | . | . | . | . | . | .
Cc1ccc(Nc2nc(NCc3ccccc3)nc3ccsc23)c(C)c1 | 55.4 | . | . | . | . | .
COc1ccc(/C=N/NC(=O)c2nc(-c3ccccc3)cc(-c3ccccc3)n2)cc1O | 38.5 | . | . | . | . | .
CCN(CC)S(=O)(=O)c1ccc(/C=C/C(=O)Nc2ccc(Br)cc2F)cc1 | 31 | . | . | . | . | .
Cc1ccccc1OCC(=O)NCC(c1ccco1)N1CCCCC1 (centres undefined) | 28 | . | . | . | . | .
CCOC(=O)c1cnc2c(cnn2C)c1NCCCN(C)C | . | 32.9 | . | . | . | .
Cc1ccc2nc3n(c(=O)c2c1)-c1cc2ccccc2cc1C(=O)NC3Cc1ccc(O)cc1 (centres undefined) | . | . | . | . | . | .
Cc1sc2ncnc(N3CCC(C(=O)NNC(=O)COc4ccccc4F)CC3)c2c1C | . | . | . | . | . | .
O=C(Nc1ccc(F)c(Cl)c1)c1ccccc1NC(=O)C1CCCCC1C(=O)O (centres undefined) | . | 26 | . | . | . | .
SMILES | M1 antag | CHO-K1 Ca antag | M1 ag parental | M1 ag | M1 PAM | M1 PAM parental
Cc1cc(C)c(SSc2nnnn2-c2ccccc2)c(C)c1 | . | . | . | . | . | .
COC(=O)c1cc(=O)nc(NN=C2c3ccccc3-c3ccccc32)s1 | . | . | . | . | . | .
Cn1cccc1/C=C1\Cc2ccccc2C1=O | . | . | . | . | . | .
COc1ccccc1OC(C)C(=O)Nc1nc(-c2ccc(S(=O)(=O)N3CCOCC3)cc2)cs1 (centres undefined) | . | . | . | . | . | .
CC1=C(C(=O)N(C(C)C)C(C)C)CC(CC(=O)NCCc2ccccn2)C(=O)N1Cc1ccc(F)cc1 (centres undefined) | . | . | . | . | . | .
OC(CNCc1ccccc1)(c1ccccc1)c1ccccc1 | . | . | 15 | . | . | .
Cc1ccc(C(=O)NCCNc2ncc(C(F)(F)F)cc2Cl)cc1[N+](=O)[O-] | 46 | . | . | . | . | .
Cc1ccc2oc(C(=O)Nc3ccc(S(=O)(=O)Nc4ncccn4)cc3)c(C)c2c1 | . | . | . | . | . | .
CCOc1nc(Nc2ccc(Cl)cc2)nc(OCC)n1 | . | . | . | . | . | .
OC(C#CCCN1CCCCC1)(c1ccccc1)c1ccccc1 | 99 | . | . | . | . | .
CCOC(=O)c1c(NC(=O)CN2C(=O)NC(C)(c3ccc(OC(F)F)cc3)C2=O)sc(C)c1C (centres undefined) | . | . | . | 18.1 | . | .
O=C(Nc1ccccc1)Nc1ccc(Cl)c([N+](=O)[O-])c1 | . | . | 17 | . | . | .
COc1cc(/C=C2\S/C(=N/S(=O)(=O)c3ccccc3)NC2=O)c([N+](=O)[O-])cc1OC | . | 26.6 | . | . | . | .
COC(=O)c1ccc(NC(=O)Cn2nc(-c3ccncc3)nc2SCC(=O)Nc2nccs2)cc1 | 33 | . | . | . | . | .
COc1cccc(N/C(N)=N/c2nc(C(F)(F)F)cc(C(F)(F)F)n2)c1 | . | . | . | . | . | .
COc1cc(/C=N/NC(=O)c2ccccn2)ccc1OC(=O)c1ccc(Br)cc1 | . | . | . | . | . | .
O=C(CN1CCCC1)N1c2ccccc2C=Cc2ccccc21 | 90 | . | . | . | . | .
O=C(Nc1ccc(OC(F)(F)F)cc1)Nc1cccnc1 | . | . | . | . | . | .
CCOC(=O)N1CCN(C(=O)C2CCCCC2)CC1 | . | . | . | . | . | .
Cc1csc(N/N=C\c2cccnc2)n1 | . | . | 17 | . | . | .
Cc1cc(C)nc(SCc2ccc(C(=O)N/N=C3\CCCC(=O)C3)cc2)n1 | . | . | . | . | . | .
CCOC(=O)N1CCC(N2CCN(c3cc(C)ccc3C)CC2)CC1 | 51.4 | . | . | . | . | .
COc1ccc(CN(C)CC(O)COC(c2ccccc2)c2ccccc2)c(OC)c1OC (centres undefined) | . | . | 28 | . | . | .
